# From paper PMC4336329 (PLoS ONE, 2015)
# Hit rate of the full screen: of about 310,000 compounds, about 14,000 (4.5%) showed an effect of 50% or more. The effect is printed as a negative number. The sample as a whole holds a higher share of strong results than the screen did.
# Molecular target: human ether-à-go-go-related gene (hERG) potassium channel (human, UniProt Q12809)
# Experiment: primary screen, population patch clamp on CHO cells stably expressing hERG; higher = less effect of the substance
# 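Also: peak tail current of the secondary pulse compared with the same well before compound.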
# Chain of human ether-à-go-go-related gene (hERG) potassium channel (Q12809 whole entry, looked up): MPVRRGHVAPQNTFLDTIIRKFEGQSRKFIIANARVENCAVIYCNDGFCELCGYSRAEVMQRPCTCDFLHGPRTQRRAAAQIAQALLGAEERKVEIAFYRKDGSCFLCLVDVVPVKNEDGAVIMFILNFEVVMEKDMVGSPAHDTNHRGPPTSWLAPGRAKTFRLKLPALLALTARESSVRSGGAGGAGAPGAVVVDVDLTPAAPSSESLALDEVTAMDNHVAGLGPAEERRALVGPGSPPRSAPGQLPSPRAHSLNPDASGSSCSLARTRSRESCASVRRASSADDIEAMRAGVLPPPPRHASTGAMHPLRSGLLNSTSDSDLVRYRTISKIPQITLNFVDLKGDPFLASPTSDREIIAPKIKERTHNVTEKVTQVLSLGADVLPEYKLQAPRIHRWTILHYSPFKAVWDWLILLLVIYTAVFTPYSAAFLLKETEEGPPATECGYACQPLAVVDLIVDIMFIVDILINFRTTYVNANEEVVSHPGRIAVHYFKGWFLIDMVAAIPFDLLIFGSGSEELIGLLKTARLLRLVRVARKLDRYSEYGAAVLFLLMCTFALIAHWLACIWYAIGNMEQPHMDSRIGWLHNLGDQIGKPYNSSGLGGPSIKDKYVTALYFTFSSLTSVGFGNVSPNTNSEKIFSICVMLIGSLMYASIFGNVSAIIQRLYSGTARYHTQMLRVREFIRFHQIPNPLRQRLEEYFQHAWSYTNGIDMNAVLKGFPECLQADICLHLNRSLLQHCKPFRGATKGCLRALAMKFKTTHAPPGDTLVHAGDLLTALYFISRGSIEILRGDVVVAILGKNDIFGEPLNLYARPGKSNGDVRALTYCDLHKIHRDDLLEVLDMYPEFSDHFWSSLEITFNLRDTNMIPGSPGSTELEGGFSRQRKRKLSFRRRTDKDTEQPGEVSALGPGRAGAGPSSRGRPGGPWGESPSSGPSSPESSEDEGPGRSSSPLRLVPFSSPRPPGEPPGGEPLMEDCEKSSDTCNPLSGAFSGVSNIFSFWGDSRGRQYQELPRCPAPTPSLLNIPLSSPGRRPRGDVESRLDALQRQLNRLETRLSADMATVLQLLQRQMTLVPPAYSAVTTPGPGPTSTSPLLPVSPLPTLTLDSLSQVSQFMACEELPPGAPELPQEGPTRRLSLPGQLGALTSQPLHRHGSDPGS
row,Compound,"hERG current change (%, negative = inhibition) at 10uM [%]"
1,COc1ccc(C)cc1-n1nnnc1SCC1CCCCO1 (centres unmarked),-14.8
2,CC(=O)c1cccc(OCC(O)CN2CC=C(c3ccccc3)CC2)c1.O=C(O)C(=O)O (centres unmarked),-68.9
3,COc1ccc(-n2c(=O)[nH]c3cc(C(=O)NCCc4ccc(OC)c(OC)c4)ccc3c2=O)c(OC)c1,18.5
4,O=C(N/N=C/c1ccc([N+](=O)[O-])cc1)c1cccc2cc[nH]c12,12.4
5,Cc1oc2c(c(C)cc3oc(=O)c(CC(=O)NCCCN4CCCC4=O)c(C)c32)c1C,-0.519
6,CCOC(=O)c1cc(C)sc1NC(=O)CN1CCN(C(=O)c2ccco2)CC1,-72.8
7,COc1ccc2oc(C(=O)NCc3ccco3)c(C)c2c1,8.36
8,Nc1nnc(SCC(=O)NC2CCCCCCC2)s1,16.9
9,c1ccc(-c2nc(-n3ccnc3)nc(-n3ccnc3)n2)cc1,-69.4
10,CC(=O)Nc1ccc(/C(C)=N/NC(=O)CN(c2ccccc2Br)S(C)(=O)=O)cc1,-4.13
11,O=C1C2C(C(=O)N1c1nccs1)C1C=CC2C12CC2 (centres unmarked),-8.95
12,Cc1cc(NCCc2ccccc2F)n2ncnc2n1,-1.21
13,O=C(Nc1ccc(N2CCN(C(=O)c3ccc(Cl)cc3)CC2)cc1)c1ccc(Br)o1,-75.3
14,Cc1cccc(Nc2nc(N)nc(CN3CCN(c4ccccc4F)CC3)n2)c1,-68.2
15,O=C(Nc1cccc(C(F)(F)F)c1)c1c(O)c2ccccc2[nH]c1=O,16
16,CCN(CC)C(=O)C1CCCN(c2ccc([N+](=O)[O-])cc2[N+](=O)[O-])C1 (centres unmarked),-38.3
17,Cc1nn(Cc2c(Cl)cccc2Cl)c(C)c1NC(=O)/C=C/c1cnn(C)c1C,8.85
18,O=C(NCC1CCCO1)c1cc2cc(F)ccc2[nH]1 (centres unmarked),9.11
19,Cc1ccc(CN2CCN(Cc3cn(C)nc3C)CC2CCO)o1 (centres unmarked),12.4

row,Compound,"hERG current change (%, negative = inhibition) at 10uM [%]"
1,COc1ccc(N(CC(=O)N/N=C/c2cccnc2)S(=O)(=O)c2ccccc2)c(OC)c1,-40.6
2,CCc1ccc(NC(=O)Cn2nc(C)n3cccc3c2=O)cc1,15
3,CC(=O)NC1CC2CCC(C1)N2Cc1ccc(C)cc1 (centres unmarked),-25.4
4,Cc1cc(C)n2cc(CSc3ccc(Cl)cc3)nc2n1,-64.9
5,Nc1nc(N2CCOCC2)nc2ccccc12,-19.7
6,Cc1nnc(SCC(=O)Nc2cccc([N+](=O)[O-])c2)n1CC1CCCO1 (centres unmarked),-13
7,O=C(Cc1n[nH]c(=O)c2ccccc12)NC(c1ccccc1)c1ccccc1,6.6
8,CCC(NC(=O)COc1ccc([N+](=O)[O-])cc1)c1ccccc1 (centres unmarked),-50.7
9,O=C(CN1C(=O)CCOc2ccccc21)Nc1ccc(Cl)c(S(=O)(=O)N2CCOCC2)c1,-7.44
10,COc1ccccc1/C=C/C(=O)NCC(=O)N/N=C/c1ccccc1[N+](=O)[O-],-36.9
11,O=C(c1ccc(F)cc1)C1CCN(S(=O)(=O)c2ccccc2)CC1,-43.1
12,CCOc1ccc(S(=O)(=O)n2ccnc2C)cc1,14.5
13,COc1cc(/C=C/C(=O)OCC(=O)c2c(N)n(C)c(=O)n(C)c2=O)ccc1OC(F)F,6.4
14,CSCCC(NC(=O)c1ccc([N+](=O)[O-])cc1Cl)C(=O)OCC(=O)NCCCc1ccccc1 (centres unmarked),-57.8
15,Cc1ccc(S(=O)(=O)N/N=C/c2ccc(C(=O)O)cc2)cc1,15.2
16,O=C(Nc1cccc(C(=O)N2CCN(c3cccc(Cl)c3)CC2)c1)c1ccccc1,4.69
17,O=C(NCc1ccccn1)C1CCC(=O)N(Cc2ccc(Cl)cc2)C1 (centres unmarked),18.7
18,O=C(COC(=O)[C@@H]1CCCN1S(=O)(=O)c1ccccc1F)Nc1ccc(OC(F)F)cc1,-61.7
19,CCN(CC)S(=O)(=O)c1cccc(-c2n[nH]c(=S)n2C)c1,-51.8

row,Compound,"hERG current change (%, negative = inhibition) at 10uM [%]"
1,NC(=S)N/N=C\c1c(OCc2ccccc2Cl)ccc2ccccc12,-2.61
2,CCN(C(=O)COC(=O)c1cc(S(=O)(=O)N2CCOCC2)c(Cl)cc1Cl)C1CCS(=O)(=O)C1 (centres unmarked),9.86
3,N#C/C(=N\Nc1ccccc1)C(=N)N1CCOCC1,-7.71
4,FC(F)(F)c1cnc(N2CCN(C(=S)NCc3ccccc3)CC2)c(Cl)c1,-11.3
5,N#CC1=C(SCc2ccccc2)NC(=O)CC1c1ccco1 (centres unmarked),10.9
6,CCCCN(C)C(=O)c1cc2c(Cl)nc3ccccc3c2s1,-4.12
7,Cc1ccc2nc(N(CCN(C)C)C(=O)c3ccc4ccccc4c3)sc2c1.Cl,15.9
8,Cc1ccc(CN2CCN(C/C(Cl)=C/c3ccccc3)CC2CCO)o1 (centres unmarked),-45.2
9,CC(=O)c1ccc(OCC(=O)N(C)CC(=O)Nc2ccc(N3CCOCC3)cc2)cc1,9.61
10,COc1ccc(CCNS(=O)(=O)c2ccc(Br)s2)cc1,-5.73
11,COCCNc1cc(C)nc2ccccc12.Cl,-10.8
12,CCn1c(N2CCN(C(=S)NCCc3ccccc3)CC2)nc2ccccc21,-50
13,Cc1ccc(-n2c(=O)[nH]c3c(C(N)=O)nc(-c4ccc(C)o4)nc32)cc1,14.7
14,COc1ccc2oc(C(=O)N3CCc4ccccc43)c(C)c2c1,15.1
15,CCn1c(CN2CCN(Cc3ccc(C)cc3)C(CCO)C2)nc2ccccc21 (centres unmarked),-74.7
16,CC(C)=C1C2CCC1C(C(=O)Nc1sc(C)c(-c3ccc(C(C)C)cc3)c1C(N)=O)C2C(=O)O (centres unmarked),-22.5
17,Cl.O=C(CCCN1CCC(O)(c2cccc(C(F)(F)F)c2)CC1)c1ccc(F)cc1,-75.6
18,CC(=O)c1ccc(NC(=O)N2CCCC(C(=O)c3ccc4c(c3)OCO4)C2)cc1 (centres unmarked),-16.4
